# In ChEMBL document CHEMBL1157539, “Thousands of chemical starting points for antimalarial lead identification” (Nature, 2010):
# Test system: HepG2
# Assay: GSK_TCMDC: Percent inhibition of human HepG2 cell line. Test compounds present at 10uM.
# Assay type: functional
row,SMILES,Inhibition
1,COc1ccc2c(NCCc3ccccc3)cc(-c3ccccc3)nc2c1.Cl,13%
2,CC1CN(c2cccc3c2nc(-c2cncc(C#N)c2)n3CCNCc2ccccc2)CC(C)O1.O=C(O)C(F)(F)F (stereo not given),0%
3,Nc1c(Cl)cc(C(O)CNCCCCCCCCCc2ccccn2)cc1Cl (stereo not given),9%
4,NC(=O)c1ccccc1OCC(=O)Nc1cccc(-c2ccc(-c3nc4cc(C(F)(F)F)ccc4[nH]3)cc2)c1,58%
5,CCCCCCCN1CC[C@@H](CCCc2ccnc3ccc(OCCN4CCNCC4)cc23)[C@@H](CC)C1.Cl,82%
6,CS(=O)(=O)NCCCNCc1cccc(-c2cccc(-c3nc4cc(C(F)(F)F)ccc4[nH]3)c2)c1.O=C(O)C(F)(F)F,17%
7,CN1CCCC1CCNC(=O)[C@H](CC1CCCCC1)NC(=O)c1ccc(O)c(-c2ccc(Cl)c(Cl)c2)c1 (stereo not given in full),0%
8,COc1ccc(-n2ccnc2SCC(=O)Nc2cc(Cl)ccc2OC)c(OC)c1,0%
9,Cl.O=C(OCC1CCN(Cc2ccccc2)C1)c1ccc(Cl)cc1 (stereo not given),0%
10,CCOC(=O)c1c(C)noc1Nc1ccc(OC)cc1,0%
11,NCCNC(=O)c1ccc(-c2cnc3[nH]cc(-c4ccc(C(N)=O)cc4)c3c2)cc1,2%
12,O=c1c2ccccc2[nH]c2nc3ccccc3c(Nc3ccccc3)c12,8%
13,COc1ccc(C2=C(Nc3ccc4oc5ccccc5c4c3)c3ccccc3C2=O)cc1,9%
14,Nc1nccc2ccc(-c3ccncc3)cc12,19%
15,CCc1c(C)nc(-n2nc(C)cc2NC(=O)C(CC)c2ccccc2)[nH]c1=O (stereo not given),41%
16,O=C(O[C@@H]1CN[C@H](C#Cc2cc3c(Nc4ccc5c(cnn5Cc5ccccc5)c4)ncnc3s2)C1)N1CCCC1,8%
17,COc1ccc(NC(=O)c2ccc(NC(=O)c3ccc(Cl)cc3)cc2)cc1N1CCN(C)CC1,23%
18,COc1ccc(-c2cnn3ccc(Nc4cc(OC)c(OC)c(OC)c4)nc23)cc1OC,57%
19,CCCNC(=O)C1CCN(C(c2ccc(Cl)cc2)c2ccc(Cl)cc2)CC1,7%
20,COc1ccc(C=Cc2cc(=N)c3ccccc3[nH]2)cc1.I,38%

row,SMILES,Inhibition
1,COc1ccccc1N1CCN(CCCCNC(=O)c2ccc(NC(=O)c3ccc4ccccc4c3)cc2)CC1,16%
2,CCOCCCNc1sc(S(=O)(=O)c2ccccc2)nc1S(=O)(=O)c1ccc(C)cc1,0%
3,CC(C)C[C@@H](/C=N/N1CCOC1=O)NC(=O)[C@H](CC(C)C)NC(=O)c1ccc(OCCN2CCOCC2)cc1,5%
4,CS(=O)(=O)c1ccc(CCNCc2ccc(-c3ccc(CN(C(=O)C4CC(=O)c5ccccc54)C4Cc5ccccc5C4)cc3)nc2)cc1.O=C(O)C(F)(F)F (stereo not given),5%
5,CC(C)CN1CCCN(Cc2cccc(NC(=O)c3ccc(Cl)c(Cl)c3)c2)CC1.O=C(O)C(F)(F)F,10%
6,O=C(c1ccc(-c2ccccn2)s1)N1CCc2cc3nccc(N4CCN5CCC[C@H]5C4)c3cc21,0%
7,CCc1cc(NC2CCN(C)CC2)nc(Nc2cccc(OC)c2)n1,22%
8,Cc1ccc(CN2CCN(Cc3cccc(NC(=O)c4ccc5ccccc5c4)c3)CC2)cc1C.O=C(O)C(F)(F)F,62%
9,CC1=C(C(=O)OC(C)C)C(c2ccccc2Cl)C2=C(CC(c3ccccc3)CC2=O)N1 (stereo not given),15%
10,Cl.O=C(N[C@@H](Cc1cc(F)cc(F)c1)[C@H](O)CNCc1cccc(C(F)(F)F)c1)c1cc(C2CCCC2)cc(N2CCCC2=O)c1,37%
11,O=C(Nc1cc(=O)[nH]c2nc(-c3ccccc3)nn12)C1CCCCC1,0%
12,Cc1ccccc1Nc1nc(NCCc2ccccc2)nc2ccccc12,32%
13,O=C(Nc1cccc(-c2cc3ccccc3[nH]2)c1)C1CCN(Cc2ccccc2O)CC1,34%
14,Cc1cccc2nc(-c3cccc(-c4ccc(CN5CCN(CCO)CC5)cc4)c3)[nH]c12.O=C(O)C(F)(F)F,12%
15,Cc1cc(NC(=O)c2ccc(-c3ccccc3)cc2)no1,5%
16,Cc1ccc(-c2ccc3c(c2)C=C(C(=O)NC2CCN(CCNC(=O)c4cccs4)CC2)CCC3)cc1.O=C(O)C(F)(F)F,27%
17,Cc1c(C(=O)C2CC2CN2CCC(N3CCCC3)CC2)sc2ccccc12 (stereo not given),16%
18,Cc1nc(-c2cccc(Nc3nccc(NCC(O)c4ccccc4)n3)c2)cs1 (stereo not given),43%
19,COc1ccc(-c2cccc(NC(=O)c3ccc(F)cc3)c2)cc1CN1CCCN(C)CC1.O=C(O)C(F)(F)F,26%
20,O=C(/C=C/c1ccc(Br)cc1)NCCCCCN1CCC(c2c[nH]c3ccccc23)CC1,73%
